MARV entry inh – blocks Marburg virus binding to or entry into cells | Marburg virus pseudotyped entry inhibition, cell reporter | Potency, µM (highest dose often 37.8 µM), usual class: inhibitors | 1.8% of 300,000 active | AID 540276; calls by dose curve; tested in HEK293 cells
VACV Venus inh – vaccinia inhibition (Venus reporter); Vaccinia virus Venus reporter expression, fluorescence; Potency, µM (titrated, usually from 36.5 µM), usual class: inhibitors; 0.46% of 330,000 active; calls by dose curve; tested in A549 cells; further: nearly all actives have a fitted effect of over 30% in size
CHX counter – affects cycloheximide protein synthesis inhibition readout, counter-screen; cell reporter, cycloheximide protein synthesis inhibition counterscreen; 12% of 300,000 active; max response, %; in the data active means max response mostly above about 13%, no sharp cut-off; inactive means mostly below about 14%; further: read at 38.3 µM for the half of the compounds with a filed dose
VACV mCherry inh – vaccinia inhibition (mCherry reporter); Vaccinia virus mCherry reporter infection, fluorescence; Potency, µM (series often up to 36.5 µM), actives largely listed as inhibitors; 0.63% of 310,000 active; calls by dose curve; tested in A549 cells; further: nearly all actives have a fitted effect of over 35% in size
LASV entry inh – blocks Lassa virus binding to or entry into cells. 1.2% of 300,000 active. Potency, µM (highest dose often 37.9 µM), actives largely listed as inhibitors. AID 540256. Lassa virus pseudotype entry inhibition, cell reporter; calls by dose curve; tested in HEK293 cells; further: nearly all actives have a fitted effect of over 50% in size
Shiga inhibitor – inhibitors of Shiga toxin in Vero cells; Vero cells, Shiga toxin protein synthesis inhibition reporter; inhibition, % at 38.7 µM; 9.2% of 290,000 active; AID 2315; in the data active means inhibition mostly above about 28%, no sharp cut-off; inactive means mostly below about 43%
Numbers stand for hits; [ ] = remark or other dose. Only a selection was taken, and hits are over-represented in it overall.

`COc1cc2c(cc1NC(=O)c1ccco1)CCCC2` gave MARV entry inh inactive, VACV Venus inh inactive, CHX counter 51.5, VACV mCherry inh inactive, LASV entry inh inconclusive and Shiga inhibitor 57.3.
COc1ccc(C2=C(C)C(N3CCC(C(=O)Nc4cc(C)ccc4C)CC3)=NS2(=O)=O)cc1 was read as VACV Venus inh inconclusive, VACV mCherry inh inconclusive and LASV entry inh inactive.
`Oc1ccccc1CNCCCN1CCOCC1` gave MARV entry inh inactive, VACV Venus inh inactive, CHX counter inactive, VACV mCherry inh inactive and LASV entry inh inactive.
For Cc1ccc(C(=O)ONc2ccc(N=O)cc2)cc1 the results were MARV entry inh inactive, VACV Venus inh inactive, CHX counter 46.0, VACV mCherry inh inactive, LASV entry inh inactive and Shiga inhibitor 84.9.
For Cc1ccc(-c2ccc(=O)n(CC(=O)NCc3ccc(F)cc3)n2)cc1 the results were MARV entry inh inactive, VACV Venus inh inactive, CHX counter inactive, VACV mCherry inh inactive, LASV entry inh inconclusive and Shiga inhibitor inactive.
For CCOC(=O)CSCc1cn2cc(Cl)ccc2n1 the results were MARV entry inh inactive, VACV Venus inh inactive, CHX counter 24, VACV mCherry inh inactive, LASV entry inh inactive and Shiga inhibitor inactive.
For Cc1ccc(OC(=O)Nc2ccccc2)cc1 the results were MARV entry inh inconclusive, VACV Venus inh inactive, CHX counter 43, VACV mCherry inh inactive, LASV entry inh inactive and Shiga inhibitor 65.
`Cc1cnc(SCC2CCCO2)nc1C1CCCN(Cc2cc3c(cc2Cl)OCO3)C1` (stereo not drawn) gave VACV Venus inh inactive and VACV mCherry inh inactive.
O=C(/C=C/c1ccc2c(c1)OCO2)Nc1c(C(=O)O)[nH]c2ccccc12 was read as MARV entry inh inconclusive, VACV Venus inh inactive, CHX counter 50, VACV mCherry inh inactive, LASV entry inh inactive and Shiga inhibitor 55.
For O=C(CSc1nnc(Cc2ccccc2)o1)c1ccccc1 the results were MARV entry inh inactive, VACV Venus inh inactive, CHX counter 31.7, VACV mCherry inh inactive, LASV entry inh inactive and Shiga inhibitor inactive.
Cc1cc(C(=O)Nc2ccccc2-c2nc(CNC(=O)c3cscn3)c(C)o2)c(C)o1 was read as VACV Venus inh inactive and VACV mCherry inh inactive.
For CN(C)/N=C/c1ccc(N2CCOCC2)cc1 the results were MARV entry inh inconclusive, VACV Venus inh inactive, CHX counter 23.2, VACV mCherry inh inactive, LASV entry inh inactive and Shiga inhibitor inactive.
Screening O=C(Nc1ccccc1Cl)C1Cc2ccccc2O/C1=N\O (stereo not drawn) returned CHX counter 43.8 and Shiga inhibitor 87.3.
For Cc1ccc(NS(=O)(=O)c2cc3[nH]c(=O)c(=O)[nH]c3cc2C)cc1N(C)C the results were VACV Venus inh inactive, VACV mCherry inh inactive and LASV entry inh inactive.
COc1cccc(C(=O)Nc2nc3c(s2)CCCC3)c1 was read as MARV entry inh inactive, VACV Venus inh inactive, VACV mCherry inh inactive and LASV entry inh inactive.
For N#CC(C(=O)Nc1ccccc1)=C1CCCCC1 the results were MARV entry inh inactive, VACV Venus inh inactive, CHX counter 15, VACV mCherry inh inactive, LASV entry inh inactive and Shiga inhibitor inactive.
Screening Cc1cc(Cl)cc(Cl)c1OCCCCN(C)C returned MARV entry inh inconclusive, VACV Venus inh inactive, CHX counter 47, VACV mCherry inh inactive, LASV entry inh inactive and Shiga inhibitor inactive.
For COc1cc(Cl)ccc1OCc1cc(C(=O)N(C)Cc2cccc3cnccc23)no1 the results were MARV entry inh inconclusive, VACV Venus inh inactive, CHX counter 61, VACV mCherry inh inactive, LASV entry inh inconclusive and Shiga inhibitor 70.
`COc1ccc(N2Cc3ccccc3C2=NC(=O)c2cccc([N+](=O)[O-])c2)cc1` gave MARV entry inh inactive, VACV Venus inh inactive, CHX counter inactive, VACV mCherry inh inactive, LASV entry inh inactive and Shiga inhibitor inactive.
CCOC(=O)c1cnc2ccc(OCC)cc2c1N1CCN(c2ccccc2)CC1 was read as MARV entry inh inconclusive, CHX counter inactive, LASV entry inh inconclusive and Shiga inhibitor inactive.
Screening O=C(COC(=O)c1ccc(S(=O)(=O)NCc2ccco2)cc1)Nc1ccccc1 returned MARV entry inh inconclusive, VACV Venus inh inactive, VACV mCherry inh inactive and LASV entry inh inactive.
`CC(O)CNc1nc2sc3c(c2c(=O)n1CCc1ccccc1)CCCCC3` (stereo not drawn) gave MARV entry inh inconclusive, VACV Venus inh inactive, CHX counter 18, VACV mCherry inh inactive, LASV entry inh 26µM and Shiga inhibitor inactive.
Screening O=C(N/N=C/c1c[nH]c2ccccc12)c1ccn[nH]1 returned CHX counter 28 and Shiga inhibitor inactive.
`CCn1c(SCC(=O)c2ccc(O)c(O)c2)nnc1-c1ccccc1OC` gave MARV entry inh inactive, VACV Venus inh inactive, CHX counter inactive, LASV entry inh inactive and Shiga inhibitor inactive.
For O=C(Nc1cccnc1)c1cc(-c2ccc(Br)cc2)on1 the results were VACV Venus inh inactive, CHX counter 20, VACV mCherry inh inactive and Shiga inhibitor 42.
For Cc1cccc(OCCCC(=O)NC(C)c2ccccc2)c1 (stereo not drawn) the results were MARV entry inh inconclusive, VACV Venus inh inactive, CHX counter inactive, VACV mCherry inh inactive, LASV entry inh inactive and Shiga inhibitor inactive.
`O=C(COc1cccc([N+](=O)[O-])c1)N/N=C/c1ccco1` gave VACV Venus inh inactive, CHX counter inactive, VACV mCherry inh inactive and Shiga inhibitor inactive.
O=c1[nH]c2ccccc2c2cn(-c3ccccc3)nc12 was read as MARV entry inh inconclusive, VACV Venus inh inconclusive, CHX counter 17.6, VACV mCherry inh inconclusive, LASV entry inh inconclusive and Shiga inhibitor 60.5.
For O=C(NCCc1ccccc1)[C@@H]1CC=C[C@@H]2CCN(C3CC3)C(=O)[C@@H]21 the results were VACV Venus inh inactive and VACV mCherry inh inactive.
`COc1cccc(NC(=O)C2CCN(c3nnc(-n4c(C)ccc4C)s3)CC2)c1` gave MARV entry inh inactive, VACV Venus inh inactive, VACV mCherry inh inactive and LASV entry inh inactive.
Screening Cc1ccc(OCC(=O)N2CCN(c3nnc(-c4ccc(C)cc4)c4ccccc34)CC2)cc1 returned MARV entry inh 4.11µM, CHX counter inactive, LASV entry inh inconclusive and Shiga inhibitor inactive.
For COc1ccc(N2C(=O)/C(=C\c3ccco3)N=C2SCC(=O)NC(C)(C)C)cc1Cl the results were MARV entry inh inactive, VACV Venus inh inactive, CHX counter 13.4, VACV mCherry inh inactive, LASV entry inh inactive and Shiga inhibitor inactive.
C#CCSc1nnc(-c2cccc3ccccc23)o1 was read as MARV entry inh inconclusive and LASV entry inh inactive.
Screening CCCc1ccc2oc(C(=O)N(C)CCn3ccnc3C)c(C)c2c1 returned CHX counter 13 and Shiga inhibitor 20.
Screening O=C(Nc1ccc(F)cc1F)N1CCN(CCc2ccccc2)CC1 returned MARV entry inh inactive, VACV Venus inh inactive, CHX counter inactive, VACV mCherry inh inactive, LASV entry inh inactive and Shiga inhibitor inactive.
O=c1cc(-c2ccc(O)cc2)oc2cc(O[C@H]3OC(CO)C(O)C(O)C3O)cc(O)c12 (stereo partly drawn) was read as VACV Venus inh inactive and VACV mCherry inh inactive.
Screening O=C(N/N=C/C(c1ccccc1)c1ccccc1)c1ccccc1F returned MARV entry inh inconclusive, VACV Venus inh inactive, CHX counter 49, VACV mCherry inh inactive, LASV entry inh inconclusive and Shiga inhibitor inactive.
